# Assay results published in PubChem BioAssay (NCATS).
# Inconclusive results are not listed. A number with no mark means an inactive call. Calls of active or inactive are those of the source. Calls follow the shape of the dose curve; as a rule, active = well fitted cell-killing curve with a large enough effect; inconclusive = small, poorly fitted or top-dose-only effect, or effect the other way; inactive = flat fitted curve, though single readings scatter.
# System: C33A
# Test: Primary qHTS to identify gynecologic anti-cancer compounds using libraries of approved drugs and bioactive compounds (AID 1345084); also: nearly all actives have a fitted effect of over 55% in size
# Settings: Gynecologic cancer cell panel viability, ATPlite luminescence, 48 h; series mostly up to 57.5 µM; activity change, negative = cytotoxicity: at the top concentration
# Summary of the method: (§1)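 Measured: luminescence after ATPlite addition (15 min, RT). Exposure: 48 h, 37 C, 5% CO2.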
# % is scaled to controls: 0 for no effect and ±100 for the full control effect; potency is read from the fitted curve at half-maximal effect.
Compound,"activity change, negative = cytotoxicity",Potency
CC1CC(=O)C2=C(C1)C1OC1C1(O)C2C(=O)c2cccc(O)c2C1O (stereo not drawn),-35.7% [at 38.5 µM],–
C=CC(=O)N1CCCC(n2nc(-c3ccc(Oc4ccccc4)cc3)c3c(N)ncnc32)C1 (stereo not drawn),-4.26%,–
Cc1cc(C)c2c(c1)C(N(Cc1cc(C(F)(F)F)cc(C(F)(F)F)c1)c1nnn(C)n1)CCCN2CC1CCC(C(=O)O)CC1 (stereo not drawn),-23.4%,–
OC1CCC(Nc2nc(-c3ccccc3)nc3[nH]ccc23)CC1 (stereo not drawn),-20.7%,–
C=C[C@@]1(C)CCC2C(=CCC3[C@]2(C)CCC[C@@]3(C)C(=O)O)C1 (stereo partly drawn),-17.2%,–
Cc1nc2ccc(CN(C)c3ccc(C(=O)NC(CCC(=O)O)C(=O)O)s3)cc2c(=O)[nH]1 (stereo not drawn),-14.1%,–
Cn1c(=O)c(F)c(Nc2ccc(I)cc2F)c2c(=O)n(CC(O)CO)cnc21 (stereo not drawn),-9.74%,–
COc1ccccc1S(=O)(=O)Nc1ccc2c(c1)CN(C)C(=O)N2,0.758%,–
NCC1CCN(c2nccc(-c3ccc4ccccc4c3)n2)CC1,–,28.2 µM (active)
Nc1ncnc2c1nc(Cl)n2C1OC2COP(=O)(O)OC2C1O (stereo not drawn),–,7.94 µM (active)
C[C@H](Oc1cc(-n2cnc3ccc(CN4CCN(C)CC4)cc32)sc1C(N)=O)c1ccccc1C(F)(F)F,–,15.8 µM (active)
CC#C[C@@H](CC(=O)O)c1ccc(OCc2cccc(-c3ccc(C(F)(F)F)cc3)c2)cc1,-14%,–
C=C1C(=O)OC2CC(C)=C(C(C)CCCOC(C)=O)C(OC(=O)CC(C)CC)C12 (stereo not drawn),-15.4% [at 25.3 µM],–
N#C/C(=C1\Nc2ccccc2S1)c1ccnc(NCCc2cccnc2)n1,-0.217%,–
C/C=C(\C)C(=O)O[C@H]1C=CC(=O)O[C@H]1/C=C/[C@@H](O)[C@H](C)O,-24.3%,–
FC(F)(F)c1ccccc1-c1cc(C(F)(F)F)c2nc(C3=NOC4(CCCCC4)C3)[nH]c2c1,-20.1%,–
Nc1nc2c(ncn2C2OC3COP(=O)(O)OC3C2O)c(=O)[nH]1 (stereo not drawn),7.01%,–
O=C(Nc1ccc2[nH]nc(-c3ccncc3)c2c1)[C@@H]1CCN(CC(=O)N2CCN(c3ccc(-c4ncccn4)cc3)CC2)C1,-4.64%,–
Cn1cc(-c2cnn3c(N)c(Br)c([C@@H]4CCCNC4)nc23)cn1,-14.3%,–
Nc1nc(Cl)nc2c1ncn2C1OC(CO)C(O)C1F (stereo not drawn),-34.3%,–

Compound,"activity change, negative = cytotoxicity",Potency
C/C(=C\Cc1c(O)c(Cl)c(C)c(C=O)c1O)CC/C=C(\C)[C@H]1CC(=O)C(C)(C)O1,-6.97% [at 25.3 µM],–
CC1(C)SCCN(S(=O)(=O)c2ccc(Oc3ccncc3)cc2)[C@H]1C(=O)NO,-5.83%,–
Cc1sc2c(c1C)C(c1ccc(Cl)cc1)=N[C@H](CC(=O)NCCCCNC(=O)COc1cccc3c1C(=O)N([C@H]1CCC(=O)NC1=O)C3=O)c1nnc(C)n1-2,1.44%,–
CCC(C)CC(=O)OC1C(=O)C(CO)=CC(O)C1C(C)C (stereo not drawn),–,31.6 µM (active)
O=C(c1ccc(OC(F)F)c(C#Cc2ccccn2)c1)N1Cc2cccnc2C1,7.63%,–
CC(F)(F)CN1CCOc2c(nn(-c3ccccc3Cl)c2-c2ccc(Cl)cc2)C1=O,17.7%,–
COc1cc2ncnc(Nc3ccc(O)c(Br)c3)c2cc1OC,-29.6%,–
CCCSc1nc(N[C@@H]2C[C@H]2c2ccc(F)c(F)c2)c2nnn([C@@H]3C[C@H](OCCO)[C@@H](O)[C@H]3O)c2n1,-9.83%,–
CNc1nc(NCc2ccc(NS(C)(=O)=O)cc2Cl)cc(-c2ccccn2)n1,-20.9%,–
Fc1ccc(CN2CCC(Nc3ccc(C(F)(F)F)nn3)CC2)cc1F,2.78%,–
CCCn1ncc(CN2CCCC(C(=O)c3cccc(OC(C)C)c3)C2)c1C (stereo not drawn),-11.8%,–
C=C1C(=O)O[C@@H]2/C=C(\C)CC/C=C(/C=O)[C@H](OC)[C@@H](OC(=O)C(C)C)[C@@H]12,-12.9% [at 38.5 µM],–
CC(C)c1ccc(NC(=O)c2cccs2)c(-c2nc3ccccc3[nH]c2=O)c1,3.65%,–
Cc1nc(N2CCN(C(=O)c3ccco3)CC2)c2c3c(sc2n1)CCCC3,3.2%,–
CC(O)(C(=O)C1CC1(CO)COC1OC(CO)C(O)C(O)C1O)C1C(O)CC2C3CC=C4CC(O)CC(O)C4(C)C3C(O)CC21C (stereo not drawn),–,0.562 µM (active)
COc1ccc(C[C@H]2COC(=O)[C@@H]2Cc2ccc(O[C@@H]3O[C@H](CO)[C@@H](O)[C@H](O)[C@H]3O)c(OC)c2)cc1OC,-20% [at 25.3 µM],–
O=C(C1CCCCC1)N(CCN1CCN(c2ccccc2O)CC1)c1ccccn1,0.369%,–
C=C[C@@]12COC(=O)C(=C)[C@@H]1[C@@H](O)[C@H](C(=C)C(=O)OC)[C@@H](O)C2,-31.4% [at 38.5 µM],–
CC[C@H](C(=O)Nc1ccccc1N1CCCC1)c1ccccc1,25.9%,–

# System: CAOV3
# Test: as above
# Settings: Gynecologic cancer cell panel viability, ATPlite luminescence, 48 h; series mostly up to 57.5 µM; activity change, negative = cytotoxicity: at the top concentration
# Summary of the method: as §1
Compound,"activity change, negative = cytotoxicity",Potency
CC1CC(=O)C2=C(C1)C1OC1C1(O)C2C(=O)c2cccc(O)c2C1O (stereo not drawn),-8.77% [at 38.5 µM],–
C=CC(=O)N1CCCC(n2nc(-c3ccc(Oc4ccccc4)cc3)c3c(N)ncnc32)C1 (stereo not drawn),-13.2%,–
Cc1cc(C)c2c(c1)C(N(Cc1cc(C(F)(F)F)cc(C(F)(F)F)c1)c1nnn(C)n1)CCCN2CC1CCC(C(=O)O)CC1 (stereo not drawn),-24.9%,–
OC1CCC(Nc2nc(-c3ccccc3)nc3[nH]ccc23)CC1 (stereo not drawn),-17.3%,–
C=C[C@@]1(C)CCC2C(=CCC3[C@]2(C)CCC[C@@]3(C)C(=O)O)C1 (stereo partly drawn),-17.6%,–
Cc1nc2ccc(CN(C)c3ccc(C(=O)NC(CCC(=O)O)C(=O)O)s3)cc2c(=O)[nH]1 (stereo not drawn),0.0071%,–
Cn1c(=O)c(F)c(Nc2ccc(I)cc2F)c2c(=O)n(CC(O)CO)cnc21 (stereo not drawn),-18.6%,–
COc1ccccc1S(=O)(=O)Nc1ccc2c(c1)CN(C)C(=O)N2,-19.5%,–
NCC1CCN(c2nccc(-c3ccc4ccccc4c3)n2)CC1,–,28.2 µM (active)
Nc1ncnc2c1nc(Cl)n2C1OC2COP(=O)(O)OC2C1O (stereo not drawn),–,5.62 µM (active)
C[C@H](Oc1cc(-n2cnc3ccc(CN4CCN(C)CC4)cc32)sc1C(N)=O)c1ccccc1C(F)(F)F,-8.19%,–
CC#C[C@@H](CC(=O)O)c1ccc(OCc2cccc(-c3ccc(C(F)(F)F)cc3)c2)cc1,-7.31%,–
C=C1C(=O)OC2CC(C)=C(C(C)CCCOC(C)=O)C(OC(=O)CC(C)CC)C12 (stereo not drawn),-11.7% [at 25.3 µM],–
N#C/C(=C1\Nc2ccccc2S1)c1ccnc(NCCc2cccnc2)n1,-32.6%,–
C/C=C(\C)C(=O)O[C@H]1C=CC(=O)O[C@H]1/C=C/[C@@H](O)[C@H](C)O,-40.5%,–
FC(F)(F)c1ccccc1-c1cc(C(F)(F)F)c2nc(C3=NOC4(CCCCC4)C3)[nH]c2c1,0.608%,–
Nc1nc2c(ncn2C2OC3COP(=O)(O)OC3C2O)c(=O)[nH]1 (stereo not drawn),-12.5%,–
O=C(Nc1ccc2[nH]nc(-c3ccncc3)c2c1)[C@@H]1CCN(CC(=O)N2CCN(c3ccc(-c4ncccn4)cc3)CC2)C1,-32.9%,–
Cn1cc(-c2cnn3c(N)c(Br)c([C@@H]4CCCNC4)nc23)cn1,-30.8%,–
Nc1nc(Cl)nc2c1ncn2C1OC(CO)C(O)C1F (stereo not drawn),–,0.631 µM (active)

Compound,"activity change, negative = cytotoxicity",Potency
C/C(=C\Cc1c(O)c(Cl)c(C)c(C=O)c1O)CC/C=C(\C)[C@H]1CC(=O)C(C)(C)O1,-6.06% [at 25.3 µM],–
CC1(C)SCCN(S(=O)(=O)c2ccc(Oc3ccncc3)cc2)[C@H]1C(=O)NO,5.65%,–
Cc1sc2c(c1C)C(c1ccc(Cl)cc1)=N[C@H](CC(=O)NCCCCNC(=O)COc1cccc3c1C(=O)N([C@H]1CCC(=O)NC1=O)C3=O)c1nnc(C)n1-2,-7.44%,–
CCC(C)CC(=O)OC1C(=O)C(CO)=CC(O)C1C(C)C (stereo not drawn),–,28.2 µM (active)
O=C(c1ccc(OC(F)F)c(C#Cc2ccccn2)c1)N1Cc2cccnc2C1,-1.6%,–
CC(F)(F)CN1CCOc2c(nn(-c3ccccc3Cl)c2-c2ccc(Cl)cc2)C1=O,19.4%,–
COc1cc2ncnc(Nc3ccc(O)c(Br)c3)c2cc1OC,-26.6%,–
CCCSc1nc(N[C@@H]2C[C@H]2c2ccc(F)c(F)c2)c2nnn([C@@H]3C[C@H](OCCO)[C@@H](O)[C@H]3O)c2n1,0.269%,–
CNc1nc(NCc2ccc(NS(C)(=O)=O)cc2Cl)cc(-c2ccccn2)n1,-13.5%,–
Fc1ccc(CN2CCC(Nc3ccc(C(F)(F)F)nn3)CC2)cc1F,21%,–
CCCn1ncc(CN2CCCC(C(=O)c3cccc(OC(C)C)c3)C2)c1C (stereo not drawn),0.387%,–
C=C1C(=O)O[C@@H]2/C=C(\C)CC/C=C(/C=O)[C@H](OC)[C@@H](OC(=O)C(C)C)[C@@H]12,-16.2% [at 38.5 µM],–
CC(C)c1ccc(NC(=O)c2cccs2)c(-c2nc3ccccc3[nH]c2=O)c1,-15.8%,–
Cc1nc(N2CCN(C(=O)c3ccco3)CC2)c2c3c(sc2n1)CCCC3,14.3%,–
CC(O)(C(=O)C1CC1(CO)COC1OC(CO)C(O)C(O)C1O)C1C(O)CC2C3CC=C4CC(O)CC(O)C4(C)C3C(O)CC21C (stereo not drawn),–,1.78 µM (active)
COc1ccc(C[C@H]2COC(=O)[C@@H]2Cc2ccc(O[C@@H]3O[C@H](CO)[C@@H](O)[C@H](O)[C@H]3O)c(OC)c2)cc1OC,-3.53% [at 25.3 µM],–
O=C(C1CCCCC1)N(CCN1CCN(c2ccccc2O)CC1)c1ccccn1,5.63%,–
C=C[C@@]12COC(=O)C(=C)[C@@H]1[C@@H](O)[C@H](C(=C)C(=O)OC)[C@@H](O)C2,-0.64% [at 38.5 µM],–
CC[C@H](C(=O)Nc1ccccc1N1CCCC1)c1ccccc1,6.52%,–
